In PubChem BioAssay (NCI):
Compounds without any hit were thinned out: in the full panel of roughly 83,000, 20% have a hit.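 Compound tested at a single concentration for 48 hours in 96-well plates; a percent growth value below 10 was scored as active.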 Values without a mark were called inactive. Calls of active or inactive are those of the source.

Columns and labels:
Experiment in all cases: NCI-60 one-dose screen, 48 h (100 = growth as untreated, 0 = no growth, -100 = all killed)
Conditions in all cases: 10 µM
[1] = system: RPMI-8226 leukemia
[2] = system: OVCAR-8 ovarian
[3] = system: OVCAR-5 ovarian
[4] = system: OVCAR-4 ovarian
[5] = system: SK-OV-3 ovarian
[6] = system: IGROV1 ovarian
[7] = system: OVCAR-3 ovarian
[8] = system: HS 578T breast
[9] = system: NCI/ADR-RES ovarian
[10] = system: T-47D breast
[11] = system: BT-549 breast
[12] = system: MDA-MB-435 melanoma
[13] = system: SW-620 colon
[14] = system: MCF7 breast
[15] = system: HCT-116 colon
[16] = system: HCC-2998 colon
[17] = system: KM12 colon

| SMILES | growth [1] | growth [2] | growth [3] | growth [4] | growth [5] | growth [6] | growth [7] | growth [8] | growth [9] | growth [10] | growth [11] | growth [12] | growth [13] | growth [14] | growth [15] | growth [16] | growth [17] |
| --- | --- | --- | --- | --- | --- | --- | --- | --- | --- | --- | --- | --- | --- | --- | --- | --- | --- |
| COc1ccc(-c2nc3sc(C4CC4)nn3c2/C=C2/C(=O)Nc3ccc(OC)cc32)cc1 | 58% | 76.7% | 89.5% | 44.6% | 50.9% | 81.5% | 79.7% | 25.3% | 77.2% | 68.7% | 40.1% | 61.6% | 77.7% | 30.1% | 66.3% | 104% | 77.8% |
| O=C(c1cccs1)c1ccccc1Cc1ccccc1 | 100% | 99% | 124% | 96.9% | 101% | 99.2% | 110% | 106% | 103% | 95% | 106% | 103% | 104% | 102% | 113% | 114% | 104% |
| Nc1nc(-c2ccccc2Cl)cc(-c2ccc(Cl)cc2Cl)n1 | 35.2% | 71.2% | 96.2% | 79.6% | 93% | 74.7% | 85.2% | 61.9% | 79.8% | 63.7% | 75.3% | 0.0733% (active) | 39% | 45.7% | 33% | 83.6% | 53.8% |
| Cc1ncc(-c2ccoc2)c(NC2CCCCCC2)n1 | 105% | 99.1% | 107% | 105% | 93.8% | 96.4% | 101% | 111% | 102% | 92% | 115% | 110% | 111% | 112% | 99.8% | 105% | 105% |
| Cc1cccc(C)c1NC(=O)c1sc2nc3c(cc2c1N)C(=O)CCC3 | 96% | 97.9% | 97.6% | 101% | 22.5% | 89.4% | 100% | 93.2% | 87.6% | 92.8% | 90.7% | 13% | 72.2% | 54.6% | 90.6% | 72.5% | 56.3% |
| COc1ccc(-c2nsc3c2NC(=O)CC3c2ccc(F)cc2)cc1 (stereo unspecified) | 39.6% | 46.1% | 40.3% | 90.8% | 35.2% | 56.2% | 23.9% | 66.6% | 5.04% (active) | 22.2% | 28% | -56.1% (active) | 21.4% | 22% | 19.5% | 56.7% | 22.2% |
| COc1ccc(-c2nc3ncccn3c2-c2nnc(-c3ccsc3C)o2)cc1 | 86.9% | 25.2% | 102% | 25.7% | 54.4% | 94.7% | 55.4% | 56.4% | 61.1% | 92.1% | 63.6% | 94.6% | 94.6% | 77.1% | 88.9% | 102% | 98.6% |
| C=C1c2c(C)nn(-c3ccc(OC)cc3)c2N(C)C23C[C@@H]1C1(C)c4c(C)nn(-c5ccc(OC)cc5)c4N(C)C(C)(C[C@H]12)C3 (stereo partly specified) | 4.67% (active) | 31.8% | 61.7% | 28.1% | 60.2% | 70.8% | 24% | 67.4% | 35% | 13.4% | 32.9% | 34% | 31.4% | 20.8% | 16.7% | 34.9% | 28.6% |
| CN(C)CCN=c1nc2c(c(N)n1-c1ccccc1)c(=S)n(-c1ccccc1)c(=S)n2-c1ccccc1 | -4.61% (active) | 33.6% | 63.1% | 41.7% | 76.3% | 36.3% | -48.7% (active) | 12.3% | 58.7% | -19.4% (active) | 4.45% (active) | -64.5% (active) | -59.1% (active) | 17.9% | -22.1% (active) | -39.6% (active) | 0.204% (active) |
| COc1ccccc1/C=C/C(=O)c1ccccc1 | -36.2% (active) | 61.8% | 105% | 70.2% | 118% | 28.8% | 59.9% | 73.9% | 86.7% | 94.8% | 88.4% | 70.7% | 14.9% | 32.2% | 55.3% | 101% | 27.9% |
| CCCC(F)C(=O)O (stereo unspecified) | 98.4% | 98.2% | 115% | 106% | 98.3% | 107% | 116% | 100% | 108% | 97.7% | 111% | 95.8% | 105% | 97.8% | 102% | 111% | 106% |
| CCCCCC(=O)c1ccc(OCCCN2CCN(C(=O)OCC)CC2)cc1 | 48.6% | 104% | 86% | 85.1% | 104% | 112% | 104% | 102% | 83.3% | 88.1% | 91.4% | 98.8% | 93.2% | 93% | 75.6% | 96.9% | 94.4% |
| O=C1/C(=C/c2ccc([N+](=O)[O-])o2)Oc2ccccc21 | -0.688% (active) | 2.87% (active) | 8.57% (active) | -68.6% (active) | 84% | -22.7% (active) | -69.7% (active) | 57.3% | 14.8% | 8.17% (active) | -51.3% (active) | -70.9% (active) | -77.6% (active) | 7.13% (active) | -56% (active) | -1.7% (active) | 48.3% |
| O=S(=O)(Nc1ccccn1)c1ccc(N=Nc2ccc(O)c3ncccc23)cc1 | -15.1% (active) | 1.26% (active) | 22.4% | 8.85% (active) | -7.21% (active) | -1.59% (active) | 14.4% | 13.5% | 14.1% | -6.2% (active) | 1.2% (active) | 10.1% | 11.7% | 5.03% (active) | 10.6% | 35.7% | 14.1% |
| Cc1ccc(Nc2cc(C)nc(NCCCNc3ccnc4cc(Cl)ccc34)n2)cc1 | -63.8% (active) | -60.7% (active) | 1.62% (active) | -26.1% (active) | -47.5% (active) | 7.69% (active) | -79.9% (active) | -58.6% (active) | -33% (active) | -73% (active) | -85.5% (active) | -90% (active) | -84.3% (active) | -95% (active) | -100% (active) | -86.3% (active) | -49.8% (active) |
| COc1cc(Nc2ccnc(NCCNc3ccnc4cc(Cl)ccc34)n2)cc(OC)c1 | -42.7% (active) | 45.4% | 43.9% | 42.4% | 75.1% | 23.6% | 56.8% | 63.7% | 67.9% | 15.5% | 51.4% | -50.7% (active) | 19.9% | 8.25% (active) | -20.2% (active) | 29.7% | 55.3% |
| Nc1c(C(=O)Nc2cccc(Br)c2)sc2nc3c(cc12)C(O)CCC3 (stereo unspecified) | 14.7% | 30.6% | 60.4% | 65.8% | 21.8% | 27.9% | -18.2% (active) | 28.3% | 24.5% | 47.4% | 45.2% | -42.1% (active) | 36.4% | 21% | 16.4% | 31.5% | 22.8% |
| CCCCCCN(CCCCCC)CC(O)c1ccc2c3c(cccc13)CC2 (stereo unspecified) | 27.5% | 68.4% | 48.9% | 72.4% | 69.9% | 39.4% | 80.6% | 69.1% | 56.5% | 30.2% | 62.8% | 42.9% | 19.2% | 54.2% | 17.4% | 20.3% | 58% |
